This passage reports Potency results from PubChem BioAssay (Tox21).

Records with an inconclusive call do not appear. Entries that show only a call come without a potency. The source made the active and inactive calls. Calls come from the whole dose curve; as a rule, active = well fitted inhibition curve with a large enough effect in the repeat runs; inconclusive = weak or mixed curves; inactive = flat fitted curve, though single readings scatter.
Potency is the fitted concentration of half-maximal effect.

This test can be described thus: qHTS assay to identify small molecule HDAC inhibitors (AID 1259364). Note: nearly all actives have a fitted effect of over 45% in size. Conditions: HCT-116 HDAC-Glo I/II luminescence, 2 h; series mostly up to 92.4 µM. The text has this:
U.S. Tox21 Program National Center for Advancing Translational Sciences [NCATS] NIH Chemical Genomics Center [NCGC] U.S. Environmental Protection Agency [EPA] National Institutes of Environmental Health Sciences [NIEHS] National Toxicology Program [NTP] U.S. Food and Drug Administration [FDA] Tox21 Assay Overview: Histone deacetylases (HDACs) are a group of epigenetic enzymes that regulate gene expression by histone deacetylation. HDACs are capable of introducing epigenetic modifications and such aberrations contribute to the onset and progression of several human diseases, thus making HDACs a popular therapeutic target. For identifying endogenous class I/II HDAC inhibitors a homogenous, luminogenic HDAC I/II cell based assay was used to measure the relative activity of class I and II HDACs from cells. Wild type HCT-116 cells were used to screen Tox21 libraries for identifying class I/II HDAC inhibitors.
Tox21 Assay Protocol Summary: HCT-116 cells were dispensed at 1,500 per well in 5uL of culture medium into white solid bottom 1536-well plates (Greiner Bio-One, Monroe, NC) using a Multidrop Combi (Thermo Scientific, Waltham, MA) dispenser. The assay plates were incubated at 37 C and 5% CO2 for an overnight, and then 23nL of compounds dissolved in DMSO and positive control were transferred using a Pintool station (Wako, San Diego, CA). The assay plates were incubated at 37C and 5% CO2 for 2hr. After compound treatment, 4uL of HDAC-Glo reagent (Promega Corporation, Madison, WI) was added to each well of the assay plates using Flying Reagent Dispenser (FRD, Aurora Discovery, San Diego, CA) and incubated the assay plates at room temperature for 30min. The luminescence signal was quantified using a ViewLux plate reader (Perkin Elmer, Shelton, CT).
Take `CC(=O)Oc1ccc([N+](=O)[O-])cc1CCl`: the Potency entry is “inactive”.

`CC(=O)NC1(c2cccc(F)c2)CCN(CC[C@@]2(c3ccc(Cl)c(Cl)c3)CN(c3ccccc3)C(=O)CO2)CC1`: the Potency result is “inactive”.

Turning to `C[C@@H](O)[C@H]1C(=O)N2C(C(=O)O)=C([C@H]3CCCO3)S[C@H]12`, the Potency result was “inactive”.

Take `Clc1ccc(Nc2nnc(Cc3ccncc3)c3ccccc23)cc1`: the Potency result was “inactive”.

Regarding `CC(C)(c1ccccc1)c1ccccc1`, the Potency entry is “inactive”.

`Nc1ncnc2c1ncn2[C@H]1CC[C@@H](CO)O1`: the Potency entry is “inactive”.

As to `CCCCCCCCN`, the Potency entry was “inactive”.

Turning to `CC(C)=CCC/C(C)=C/CC/C(C)=C/C(=O)OCC(=O)[C@@]1(O)CC[C@H]2[C@@H]3CCC4=CC(=O)C=C[C@]4(C)[C@H]3[C@@H](O)C[C@@]21C`, the Potency entry is “inactive”.

As for `CCOC(C)=O`, the Potency result is “inactive”.

In the case of `CC1=C(Br)C(=O)C(Br)=C/C1=C(/c1ccccc1S(=O)(=O)O)c1cc(Br)c(O)c(Br)c1C`, the Potency was 7.39 µM (active).

In the case of `CCC(OCCCOC)OC(C)=O` (stereo not given), the Potency entry was “inactive”.

Turning to `CN1CCCC(CC2c3ccccc3Sc3ccccc32)C1` (stereo not given), the Potency entry was “inactive”.

With `C=CC(C)(CCC=C(C)C)OC(=O)CC(C)C` (stereo not given), the Potency result was “inactive”.

`Cc1cc(O)ccc1O`: the Potency result is “inactive”.

`CN1CC(=O)N2[C@H](c3ccc4c(c3)OCO4)c3[nH]c4ccccc4c3C[C@@H]2C1=O`: the Potency entry is “inactive”.

Take `CN(C)CCC=C1c2ccccc2C=Cc2ccccc21`: the Potency entry was “inactive”.

On to `CNC(=O)c1cnn(-c2nc(N)c3ncn([C@@H]4O[C@H](CO)[C@@H](O)[C@H]4O)c3n2)c1`, for which the Potency result was “inactive”.

Take `O=c1[nH]c2ccc(Cl)cc2o1`: the Potency result was “inactive”.

Regarding `C=C1C[C@@]23CC[C@H]4[C@@](C)(CCC[C@@]4(C)C(=O)O[C@@H]4O[C@H](CO)[C@@H](O)[C@H](O)[C@H]4O)[C@@H]2CC[C@]1(O[C@@H]1O[C@H](CO)[C@@H](O)[C@H](O[C@@H]2O[C@H](CO)[C@@H](O)[C@H](O)[C@H]2O)[C@H]1O[C@@H]1O[C@H](CO)[C@@H](O)[C@H](O)[C@H]1O)C3`, the Potency entry was “inactive”.

For `COc1ccc(OC(=O)N(CC(=O)O)Cc2ccc(OCCc3nc(-c4ccccc4)oc3C)cc2)cc1`, the Potency result was “inactive”.

In the case of `CC1(CN2CCC(n3c(=O)[nH]c4ccccc43)CC2)OCc2ccccc2-n2cccc21` (stereo not given), the Potency entry was “inactive”.

Regarding `C1COC1`, the Potency result is “inactive”.

Consider `O=C1C(=O)c2ccccc2C(O)=C1C1CCC(c2ccc(Cl)cc2)CC1` (stereo not given), for which the Potency entry was “inactive”.

As for `CC(=O)OCC(=O)NCCCOc1cccc(CN2CCCCC2)c1`, the Potency result is “inactive”.

Consider `O=C(/C=C/c1ccccc1)OCCc1ccccc1`, for which the Potency was 30.6 µM (active).

For `O=C(OCC(O)CO)c1ccccc1Nc1ccnc2cc(Cl)ccc12` (stereo not given), the Potency entry is “inactive”.

Regarding `CCCCCCCCCCC(=O)O`, the Potency entry was “inactive”.

As for `CC(C)=CCC1C(=O)N(c2ccccc2)N(c2ccccc2)C1=O`, the Potency result was “inactive”.

As for `CC(C)(C)CC(=O)OCC(=O)[C@@]1(O)CC[C@H]2[C@@H]3CCC4=CC(=O)C=C[C@]4(C)[C@H]3[C@@H](O)C[C@@]21C`, the Potency entry was “inactive”.

Regarding `CC1(C)O[C@@H]2C[C@H]3[C@@H]4C[C@H](F)C5=CC(=O)C=C[C@]5(C)[C@H]4[C@@H](O)C[C@]3(C)[C@]2(C(=O)CO)O1`, the Potency entry is “inactive”.

Turning to `C=C(C)C(=O)OCCCCCCCCCCCCC`, the Potency entry is “inactive”.

As for `O=C=Nc1cccc(C(F)(F)F)c1`, the Potency result was “inactive”.

On to `O=C(CCc1ccc(O)cc1)c1c(O)cc(O)cc1O`, for which the Potency entry was “inactive”.

In the case of `CCCCCC#CC(=O)OC`, the Potency result is “inactive”.

`CC/C=C1/OC(=O)c2ccccc21`: the Potency result is “inactive”.

As to `CN1C[C@H](C(=O)N[C@]2(C)O[C@@]3(O)[C@@H]4CCCN4C(=O)[C@H](Cc4ccccc4)N3C2=O)C[C@@H]2c3cccc4[nH]cc(c34)C[C@H]21`, the Potency result was “inactive”.

On to `CN1C(C(=O)Nc2ccccn2)=C(O)c2sccc2S1(=O)=O`, for which the Potency result is “inactive”.

`CC1=C(CC=O)C(C)(C)CCC1`: the Potency result was “inactive”.

In the case of `CC(C)C=O`, the Potency entry is “inactive”.

For `C=C1CCC2CC1C2(C)C` (stereo not given), the Potency result was “inactive”.
